From the supplement of paper PMC4840960

Each compound was assayed on E18 rat cortical neuron-glia co-culture (assay: myelination (MBP fiber length per Olig2+ nucleus), % of 1 µM DAPT response (DMSO = 0) (% of DAPT); higher = more myelination, active = 50 or more). Conditions: 5 µM; treatment time: 8 days (DIV5-DIV13).
In short: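 Four 10X fields in each of duplicate wells were analysed after cultures were fixed in 4 % paraformaldehyde and immunostained for MBP and Olig2, with DAPI as the nuclear counterstain. The cultures were papain-dissociated primary E18 rat cortical co-cultures at 20,000 cells/well on poly-d-lysine/laminin 96-well plates, dosed with library compounds at 1 or 5 µM in myelination medium from DIV5 to DIV13. The myelination readout was continuous straight MBP fiber length per Olig2+ nucleus, with 0.1 % DMSO set to 0 and a 1 µM positive control set to 100.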

myelination, inactive:
O=[N+]([O-])c1cccc2cn[nH]c12 [7-Nitroindazole] -5.65, CC1(C)O[C@@H]2[C@@H](CO[C@@]3(COS(N)(=O)=O)OC(C)(C)O[C@@H]23)O1 [Topiramate] -11.6, COc1cc2nc(N(C)CCCNC(=O)C3CCCO3)nc(N)c2cc1OC (stereo not drawn) [Alfuzosin] -36.4, CC[N+](C)(C)c1cccc(O)c1 [Edrophonium] 0.577, CC(C)n1c(/C=C/C(O)CC(O)CC(=O)O)c(-c2ccc(F)cc2)c2ccccc21 (stereo not drawn) [Fluvastatin] -13.7, Nc1nc(=O)[nH]cc1F [Flucytosine] -9.52, COCCOC(=O)C1=C(C)NC(C)=C(C(=O)OC(C)C)C1c1cccc([N+](=O)[O-])c1 (stereo not drawn) [Nimodipine] -24.9, NS(=O)(=O)c1cc2c(cc1Cl)NCNS2(=O)=O [Hydrochlorothiazide] -12.5, C=C1/C(=C\C=C2/CCC[C@]3(C)[C@@H]([C@H](C)CCCC(C)(C)O)CC[C@@H]23)C[C@@H](O)C[C@@H]1O [Calcitriol] 6.28, OCc1cccnc1 [Nicotinyl Alcohol] -10.1, COc1c(N2CCNC(C)C2)c(F)cc2c(=O)c(C(=O)O)cn(C3CC3)c12 (stereo not drawn) [Gatifloxacin] -14.2, Cc1nccn1CC1CCc2c(c3ccccc3n2C)C1=O (stereo not drawn) [Ondansetron] -35.8, COCC1=C(C(=O)OC(C)OC(=O)OC(C)C)N2C(=O)[C@@H](NC(=O)/C(=N\OC)c3csc(N)n3)[C@H]2SC1 (stereo partly drawn) [Cefpodoxime proxetil] -4.97
